Most compounds without a hit are left out; they make up all but 6.5% or so of the library.
MARV entry inh – blocks Marburg virus binding to or entry into cells | Potency, µM (top dose mostly 37.8 µM), without a hit: top-dose activity change, negative = inhibition, usual class: inhibitors | 300,000 compounds, 1.8% hits | Marburg virus pseudotyped entry inhibition, cell reporter; calls by dose curve; tested in HEK293 cells; also: potency is read from the fitted curve at half-maximal effect
FMDV antiviral – blocks foot and mouth disease virus; FMDV antiviral cell-based qHTS; Potency, µM (titrated, usually from 57.9 µM), without a hit: at the top dose activity change, negative = inhibition, usual class: inhibitors; 410,000 compounds, 1.2% hits; calls by dose curve; tested in HEK293T cells; also: read-out not given here; potency is read from the fitted curve at half-maximal effect; nearly all actives have a fitted effect of over 45% in size
VACV mCherry inh – vaccinia inhibition (mCherry reporter). Vaccinia virus mCherry reporter infection, fluorescence. Potency, µM (highest dose often 36.5 µM), for the others: top-dose activity change, negative = inhibition, hits mostly inhibitors. 310,000 compounds, 0.63% hits. AID 720579; calls by dose curve; tested in A549 cells; also: potency is read from the fitted curve at half-maximal effect; nearly all actives have a fitted effect of over 35% in size
VACV Venus inh – vaccinia inhibition (Venus reporter) | Vaccinia virus Venus reporter expression, fluorescence | Potency, µM (titrated, usually from 36.5 µM), inactives show top-dose activity change, negative = inhibition, hits mostly inhibitors | 330,000 compounds, 0.46% hits | AID 720580; calls by dose curve; tested in A549 cells; also: potency is read from the fitted curve at half-maximal effect; nearly all actives have a fitted effect of over 30% in size
LASV entry inh – inhibitors of Lassa virus binding or cell entry | Lassa virus pseudotype entry inhibition, cell reporter | AID 540256 | Potency, µM (highest dose often 37.9 µM), without a hit: at the highest dose activity change, negative = inhibition, actives largely listed as inhibitors | 300,000 compounds, 1.2% hits; calls by dose curve; tested in HEK293 cells; also: potency is read from the fitted curve at half-maximal effect; nearly all actives have a fitted effect of over 50% in size
HCMV antiviral – human cytomegalovirus inhibition; HFF cells, HCMV-luciferase reporter, 72 h; stronger effect = lower value; activity change, negative = inhibition, % at 57.5 µM; 410,000 compounds, 4.5% hits; AID 1259415; in the data active = activity change below about -60%; inconclusive = no clear call, values can overlap the other calls; inactive = above about -39%
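After 16 h attachment at 37C, HFF cells received test compound and HCMV-luciferase (1 PFU/cell); reporter luminescence read 72 h later, data normalized against buffer-only and known inhibitor Salinomycin.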
Starred values were filed as active, the others as inactive; i = inactive; ? = inconclusive; . = no result shown; ! = not confirmed by another sample; [ ] = another dose, or the depositor's remark. % is scaled to controls: 0 for no effect and ±100 for the full control effect.

SMILES | MARV entry inh | FMDV antiviral | VACV mCherry inh | VACV Venus inh | LASV entry inh | HCMV antiviral
COc1ccc(NC(=O)N2c3ccc(OC)cc3[C@@H](NCc3cnc[nH]3)[C@H](C)[C@H]2c2ccccc2)cc1 | . | . | . | . | . | 32
COc1c2occc2c(OC(C)=O)c2c(=O)cc(C)oc12 | 16% | -22% | -2% | -13% | -1% | -67*
Cc1ccc(Cl)cc1N1CCN(C(=O)CCCn2c(=O)[nH]c3ccc(Br)cc3c2=O)CC1 | ? | ? | ? | -24% | -8%[46.1 µM] | ?
CN(C)CCCN1c2ccccc2Sc2ccc3ccccc3c21 | ? | ? | 10µM* | ? | ? | 17
CCOC1=C2CN(S(=O)(=O)c3ccc(C)cc3)[C@H](c3ccc(CC)cc3)C[C@@H]2N(S(=O)(=O)c2ccc(C)cc2)[C@H](c2ccccc2)C1 | . | -24% | 13% | -23% | . | -73*
O=[N+]([O-])c1cc2c(ccc3occc32)o1 | . | . | . | . | . | -73*
Nc1nn(-c2ccccc2)nc1C(=O)OCc1ccc(Cl)cc1 | 15%[46.1 µM] | 6% | -9% | -10% | -20%[46.1 µM] | -1
CCN(CC)S(=O)(=O)c1ccc(C)c(NC(=O)CNc2cccc(S(=O)(=O)N3CCOCC3)c2)c1 | 0%[46.1 µM] | -27% | -28% | -5% | -10% | -4
COC(=O)CC1Oc2ccc(C)cc2-n2cc(-c3ccc(F)cc3)nc21 (configuration not stated) | 12%[46.1 µM] | 0% | i | 0% | -27%[46.1 µM] | ?
COCCn1c(N)c(S(=O)(=O)c2cccs2)c2nc3ccccc3nc21 | -5% | . | i | -14% | 23% | .
CC1CCC(C(C)C)C(OC(=O)Cn2c(-c3ccc(F)cc3)[n+](C)c3ccccc32)C1 (configuration not stated) | ? | ? | ? | ? | ? | -102*
CC(C)c1ccc(/C=N/N2CCN(c3ccccn3)CC2)cc1 | ? | -4% | -4% | -4% | 5%[46.1 µM] | -63*
Cn1ncc([N+](=O)[O-])c1C(=O)Nc1cccc2ccccc12 | ? | 13% | -18% | 0% | 9%[46.1 µM] | -63*
COC(=O)[C@@]1(C=C2c3ccc(OC)cc3[C@@H](OC)[C@@H]2C)[C@@H]2C=CC[C@@H]21 | -11%[14.2 µM] | . | . | . | . | .
Cc1ccc(CN2CCOc3ccc(CN4CCC(O)(c5cccnc5)CC4)cc3C2)cc1C | . | ? | -22% | ? | . | .
Cc1ccc2c(C)c(C(=O)N(Cc3ccc(N(C)C)cc3)Cc3ccco3)oc2c1C | -2%[46.1 µM] | -24% | -17% | -8% | ? | -1
Cc1ccc(/C=N/Nc2ncc(Cl)cc2Cl)s1 | ? | -17% | -24% | -30% | ? | -64*
CC(C)(C)c1ccc(C(=O)Nc2cccc3c(=O)[nH][nH]c(=O)c23)cc1 | ? | 4.5µM* | -22% | -14% | 7.1µM* | -69*
COc1ccccc1N1CCN(Cc2ccc(Br)s2)CC1 | ? | ? | . | . | ? | -81*
CC(=O)N1CCc2cc(S(=O)(=O)NCCC(=O)NCCc3ccc(C)cc3)ccc21 | ? | ? | -9% | -22% | ? | -15
CNc1nc(NCc2ccco2)c2ccccc2n1 | . | . | -17% | ? | . | .
COc1ccc2c(c1)[C@@]1(OCCC=C[C@@H]1C)C(=O)N2Cc1ccc(Br)cc1 | 5%[14.2 µM] | . | . | . | . | .
O=C(/C=C/c1cn(CC(O)CN2CCCCC2)c2ccccc12)c1ccccc1 (configuration not stated) | ? | -6% | -7% | -15% | ? | -85*
COc1cccc(N2C(=O)CSC23C(=O)N(CC(=O)Nc2cccc(Cl)c2)c2ccccc23)c1 (configuration not stated) | . | 0% | -11% | -12% | ? | -7
CC(=O)c1ccc(NC(=O)c2ccc(-c3nc(CSc4ccccc4)c(C)o3)cc2)cc1 | . | ? | -29% | ? | 0%[46.1 µM] | -76*
SMILES | MARV entry inh | FMDV antiviral | VACV mCherry inh | VACV Venus inh | LASV entry inh | HCMV antiviral
CC(=O)c1ccc(N2CCN(C(=O)c3nn(Cc4ccccc4)c(=O)c4ccccc34)CC2)cc1 | ? | -4% | -17% | -8% | 10µM* | 5
Cc1ccc(CN2C3CCCC2CC(NC(=O)c2ccc(C)cc2)C3)cc1 (configuration not stated) | 13µM* | -20% | . | . | ? | ?
Cn1ccnc1C(=O)c1cc(SCC(=O)NC2CC2)nc2ccccc12 | 16%[46.1 µM] | -8% | -3% | -9% | -5%[46.1 µM] | -6
CC(=O)N1CCN(CC(=O)Nc2ccccc2Sc2ccccc2)CC1 | ? | 0% | -18% | -19% | 10µM* | -26
CCCCN(C)C(=O)Cn1c(SCC(=O)Nc2ccc(C)c(C)c2)nc2ccccc21 | . | -4% | -16% | -9% | ? | -25
CC(C)(C)c1nnc(NC(=O)C2CCN(C(=O)c3ccccc3)CC2)s1 | . | . | -20% | -21% | . | .
CCc1ccc(S(=O)(=O)c2nnn3c2nc(Nc2ccc(F)cc2)c2cc(Cl)ccc23)cc1 | 12%[46.1 µM] | -11% | ? | ? | . | -6
O=C1NC(=S)S/C1=C/c1ccc(N2CCOCC2)o1 | ? | ? | i | i | -10% | .
O=C(Nc1ccc(F)c(Cl)c1)c1csc([C@H]2C[C@H](O)[C@@H](CO)O2)n1 | . | 10% | -13% | -14% | . | 12
S=C(NCc1ccco1)Nc1ccc(Oc2ccc(Cl)cc2)cc1 | -20%[46.1 µM] | -6% | i[7.34 µM] | -11%[7.34 µM] | -6% | -60*
O=C1CSC(c2nn(-c3ccccc3)cc2-c2cc3ccccc3oc2=O)N1Cc1ccco1 (configuration not stated) | ? | . | -12% | -24% | ? | 119
CC(C)C(=O)N1CCC(CN=Cc2c(O)n(C3CCCCC3)c(=O)n(C3CCCCC3)c2=O)CC1 | ? | ? | -4%[1.46 µM] | ? | 14µM* | -4
Cc1cc2ccccn2c1C(=O)c1ccc([N+](=O)[O-])o1 | ? | ? | ? | ? | ? | -66*
CCOC(=O)c1cnc2c(ccc3ccccc32)c1Nc1ccc(C(C)=O)cc1 | ? | ? | ? | ? | 13%[46.1 µM] | -7
Cc1cc(C)nc(SCC(=O)c2ccc(O)c(O)c2)n1 | . | 8% | ? | -22% | . | 7
Cc1cc(Nc2cccc(Cl)c2)nc2ccc(NC(=O)Cc3cccc(C(F)(F)F)c3)cc12 | . | -14% | -15% | -19% | -8%[46.1 µM] | -99*
O=C(/C=C/c1ccc2ccccc2n1)N1CCN(S(=O)(=O)c2ccccc2F)CC1 | . | ? | . | . | . | -97*
Cc1cc2nccc(-c3ccco3)n2n1 | ? | -4% | -9% | -5% | -1% | -30

Assay outcomes from PubChem BioAssay.
